Results published in publication PMC12864922, “TDP-43 directly inhibits mRNA accumulation in neurites through modulation of mRNA stability”.
Positions count from the first letter of the chain named. Whole data set: some 9,900 sequences, median “r (bound/input frequency ratio)” near 0.7, cut for the highest 2% near 6.5. Shown is part of a subset that was picked to be rich in the highest values.

B1: ENSMUSG00000061578.324|Ksr2|150:154 (ssRNA)
RNA: GGGAGUUCUACAGUCCGACGAUCGCUUCGAUAUCCGCAUGCUAGUAGCUCAAUGACCCAGUGGGUCACAGUUCUAGGCGCUCCAAGGAAGCCAGGGGAGGGGGACUCCUCAGGAAGGAGUGACCAGUCACCUGCCUCCCAGGGUUCUGCCUUGCCCUUAAGCUAGGGUCCUUCAAGCAUCCACAGACUUAGACACACGUGGUAACAUGCUUGUAAUCCUGGCACUCUGGAGGCUGAGGCAGGAGGAUAACAAGUCUAGACUAUAUAUGAUUUCUGAGGGUCUGUUAGUGAAUAAGUACCUGGACUCUUGCGGUCGCACUAGUGUGGAAUUCUCGGGUGUCAAGG
B2: ENSMUSG00000032194.275|Kank2 (ssRNA)
RNA: GGGAGUUCUACAGUCCGACGAUCGCUUCGAUAUCCGCAUGCUAAUAAAUGAAUAGAUGGAUGGAUGAAUGAACAGAUAGAUGAAUGGAUGGAUGGACAGGUGGGUGGAUGGAUGGGUGGACGGAUGAGUGUGGGGUGGGUGGAUGGAUAAAUGAGCAAUGGAUGAGAAACUGGGUUGGCUGGUGGGUAGAUGUCAUGAUGGAGUCUUUGCACGUGUAUGAAACAGAAAACCAAACUUCAGGACAGACAGCUGCUGGUGUCUCUGGAUGCUCACAGCCUAGGGCACAUUUGAAAGGUCGUGCUCCUCUUGCGGUCGCACUAGUGUGGAAUUCUCGGGUGUCAAGG
B3: ENSMUSG00000032194.274|Kank2 (ssRNA)
RNA: GGGAGUUCUACAGUCCGACGAUCGCUUCGAUAUCCGCAUGCUAGGAUGCAUAAAUGAAUAGAUGGAUGGAUGAAUGAACAGAUAGAUGAAUGGAUGGAUGGACAGGUGGGUGGAUGGAUGGGUGGACGGAUGAGUGUGGGGUGGGUGGAUGGAUAAAUGAGCAAUGGAUGAGAAACUGGGUUGGCUGGUGGGUAGAUGUCAUGAUGGAGUCUUUGCACGUGUAUGAAACAGAAAACCAAACUUCAGGACAGACAGCUGCUGGUGUCUCUGGAUGCUCACAGCCUAGGGCACAUUUGAAAGGUCCUCUUGCGGUCGCACUAGUGUGGAAUUCUCGGGUGUCAAGG
B4: ENSMUSG00000032194.273|Kank2|97:101;184:188 (ssRNA)
RNA: GGGAGUUCUACAGUCCGACGAUCGCUUCGAUAUCCGCAUGCUAGUGGAUGGAUGCAUAAAUGAAUAGAUGGAUGGAUGAAUGAACAGAUAGAUGAAUGGAUGGAUGGACAGGUGGGUGGAUGGAUGGGUGGACGGAUGACACACGGGUGGGUGGAUGGAUAAAUGAGCAAUGGAUGAGAAACUGGGUUGGCUGGUGGGUAGAUGUCAUGAUGGAGUCUUUGCACGUCAUACAAACAGAAAACCAAACUUCAGGACAGACAGCUGCUGGUGUCUCUGGAUGCUCACAGCCUAGGGCACAUUUGACUCUUGCGGUCGCACUAGUGUGGAAUUCUCGGGUGUCAAGG
B5: ENSMUSG00000032194.278|Kank2 (ssRNA)
RNA: GGGAGUUCUACAGUCCGACGAUCGCUUCGAUAUCCGCAUGCUAGGAUGAAUGAACAGAUAGAUGAAUGGAUGGAUGGACAGGUGGGUGGAUGGAUGGGUGGACGGAUGAGUGUGGGGUGGGUGGAUGGAUAAAUGAGCAAUGGAUGAGAAACUGGGUUGGCUGGUGGGUAGAUGUCAUGAUGGAGUCUUUGCACGUGUAUGAAACAGAAAACCAAACUUCAGGACAGACAGCUGCUGGUGUCUCUGGAUGCUCACAGCCUAGGGCACAUUUGAAAGGUCGUGCUCUGAGCUGAGCCCUGAGUUCUCUUGCGGUCGCACUAGUGUGGAAUUCUCGGGUGUCAAGG
B6: ENSMUSG00000032194.274|Kank2|91:95;178:182 (ssRNA)
RNA: B3 RNA with G134C, U135A, G136C, U137A, G138C, G221C, U222A, A223U, U224A, G225C
B7: ENSMUSG00000032194.277|Kank2 (ssRNA)
RNA: GGGAGUUCUACAGUCCGACGAUCGCUUCGAUAUCCGCAUGCUAAUGGAUGGAUGAAUGAACAGAUAGAUGAAUGGAUGGAUGGACAGGUGGGUGGAUGGAUGGGUGGACGGAUGAGUGUGGGGUGGGUGGAUGGAUAAAUGAGCAAUGGAUGAGAAACUGGGUUGGCUGGUGGGUAGAUGUCAUGAUGGAGUCUUUGCACGUGUAUGAAACAGAAAACCAAACUUCAGGACAGACAGCUGCUGGUGUCUCUGGAUGCUCACAGCCUAGGGCACAUUUGAAAGGUCGUGCUCUGAGCUGAGCCCCUCUUGCGGUCGCACUAGUGUGGAAUUCUCGGGUGUCAAGG
B8: ENSMUSG00000032194.279|Kank2 (ssRNA)
RNA: GGGAGUUCUACAGUCCGACGAUCGCUUCGAUAUCCGCAUGCUAAUGAACAGAUAGAUGAAUGGAUGGAUGGACAGGUGGGUGGAUGGAUGGGUGGACGGAUGAGUGUGGGGUGGGUGGAUGGAUAAAUGAGCAAUGGAUGAGAAACUGGGUUGGCUGGUGGGUAGAUGUCAUGAUGGAGUCUUUGCACGUGUAUGAAACAGAAAACCAAACUUCAGGACAGACAGCUGCUGGUGUCUCUGGAUGCUCACAGCCUAGGGCACAUUUGAAAGGUCGUGCUCUGAGCUGAGCCCUGAGUUCCAGCCCUCUUGCGGUCGCACUAGUGUGGAAUUCUCGGGUGUCAAGG
B9: ENSMUSG00000032194.272|Kank2|103:107;190:194 (ssRNA)
RNA: GGGAGUUCUACAGUCCGACGAUCGCUUCGAUAUCCGCAUGCUAGGGUGGGUGGAUGGAUGCAUAAAUGAAUAGAUGGAUGGAUGAAUGAACAGAUAGAUGAAUGGAUGGAUGGACAGGUGGGUGGAUGGAUGGGUGGACGGAUGACACACGGGUGGGUGGAUGGAUAAAUGAGCAAUGGAUGAGAAACUGGGUUGGCUGGUGGGUAGAUGUCAUGAUGGAGUCUUUGCACGUCAUACAAACAGAAAACCAAACUUCAGGACAGACAGCUGCUGGUGUCUCUGGAUGCUCACAGCCUAGGGCACCUCUUGCGGUCGCACUAGUGUGGAAUUCUCGGGUGUCAAGG
B10: ENSMUSG00000032194.276|Kank2 (ssRNA)
RNA: GGGAGUUCUACAGUCCGACGAUCGCUUCGAUAUCCGCAUGCUAGAAUAGAUGGAUGGAUGAAUGAACAGAUAGAUGAAUGGAUGGAUGGACAGGUGGGUGGAUGGAUGGGUGGACGGAUGAGUGUGGGGUGGGUGGAUGGAUAAAUGAGCAAUGGAUGAGAAACUGGGUUGGCUGGUGGGUAGAUGUCAUGAUGGAGUCUUUGCACGUGUAUGAAACAGAAAACCAAACUUCAGGACAGACAGCUGCUGGUGUCUCUGGAUGCUCACAGCCUAGGGCACAUUUGAAAGGUCGUGCUCUGAGCUCUCUUGCGGUCGCACUAGUGUGGAAUUCUCGGGUGUCAAGG

Each binder was assayed against TDP-43 (Homo sapiens, UniProt Q13148 1-414) (assay: RNA Bind-n-Seq with designed 260-mer pool; 25 mM Tris-HCl, 150 mM KCl, 3 mM MgCl2, BSA (printed 500 mg/mL), 20 units/mL SUPERase IN; pH not stated; 500 nM RNA pool, 1 h, 4 C; TDP-43 5, 50, 500 nM; high values mean tight binding). Conditions: protein: recombinant; tags: SBP (GST cleaved off with PreScission; pGEX-GST-SBP).
Sequence of TDP-43 (Q13148 whole entry): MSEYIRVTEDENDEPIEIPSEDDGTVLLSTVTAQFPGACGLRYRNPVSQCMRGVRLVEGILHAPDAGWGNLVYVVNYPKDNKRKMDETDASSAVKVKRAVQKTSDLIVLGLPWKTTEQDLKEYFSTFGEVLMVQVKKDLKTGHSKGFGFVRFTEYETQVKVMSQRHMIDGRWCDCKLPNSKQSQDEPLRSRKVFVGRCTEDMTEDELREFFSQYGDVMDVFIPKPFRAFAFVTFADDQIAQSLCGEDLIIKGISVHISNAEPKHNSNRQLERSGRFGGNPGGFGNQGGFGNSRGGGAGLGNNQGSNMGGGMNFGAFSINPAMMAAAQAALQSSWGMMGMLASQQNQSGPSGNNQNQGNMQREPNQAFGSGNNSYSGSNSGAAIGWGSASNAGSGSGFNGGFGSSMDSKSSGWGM
Procedure, shortened: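 Recombinant SBP-tagged TDP-43 at 5, 50 or 500 nM was captured on streptavidin beads, then incubated 1 h at 4 °C with 500 nM of an in vitro-transcribed 260-nt 3′ UTR oligo pool in 25 mM Tris-HCl, 150 mM KCl, 3 mM MgCl2, BSA and SUPERase IN. Bound RNA was washed, eluted with biotin, reverse transcribed, PCR-amplified and sequenced. Binding is R, each oligo's mapped-read-normalized abundance in the bound sample divided by its abundance in input. Duplicates used two independent protein batches.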

Binder | binding signal
B1 | 0.658 R (bound/input frequency ratio)
B2 | 7.07 R (bound/input frequency ratio)
B3 | 6.07 R (bound/input frequency ratio)
B4 | 6.83 R (bound/input frequency ratio)
B5 | 5.8 R (bound/input frequency ratio)
B6 | 5.59 R (bound/input frequency ratio)
B7 | 7.21 R (bound/input frequency ratio)
B8 | 5.39 R (bound/input frequency ratio)
B9 | 5.68 R (bound/input frequency ratio)
B10 | 6.02 R (bound/input frequency ratio)
